In PubChem BioAssay (EPA / NIEHS):
Some structures have more than one record in an assay (separate samples or runs), and their calls can disagree. The source made the active and inactive calls. The calls were made as follows: active = hit-call score of the fitted dose curve at least 0.9, where 1 is the maximum; inactive = score below 0.9.

Experiment: ATG_PBREM_CIS: Attagene CIS-FACTORIAL HepG2 Assay for human Phenobarbital-responsive Enhancer Module (PBREM) (AID 2282955)
Details: HepG2 PBREM cis-reporter, Attagene multiplexed transcription; actives raise or lower the signal
Method: ATG_CIS is a cell-based, multiplexed-readout assay that uses HepG2, a human liver cell line, with measurements taken at 24 hours after chemical dosing in a 24-well plate.ATG_PBREM_CIS is one of 52 assay component(s) measured or calculated from the ATG_CIS assay. It is designed to make measurements of mRNA induction, a form of inducible reporter, as detected with fluorescence intensity signals by Reverse transcription polymerase chain reaction (RT-PCR) and Capillary electrophoresis technology.Data from the assay component ATG_PBREM_CIS was analyzed into 1 assay endpoint. This assay endpoint, ATG_PBREM_CIS, was analyzed with bidirectional fitting relative to DMSO as the negative control and baseline of activity. Using a type of inducible reporter, measures of mRNA for gain or loss-of-signal activity can be used to understand the reporter gene at the transcription factor-level as they relate to the gene NR1I3. Furthermore, this assay endpoint can be referred to as a primary readout, because this assay has produced multiple assay endpoints where this one serves a reporter gene function. To generalize the intended target to other relatable targets, this assay endpoint is annotated to the nuclear receptor intended target family, where the subfamily is non-steroidal.
Human liver HepG2 cells are transiently transfected with multiple reporter transcription units (MRTUs) in 6-well plates using FuGene 6 reagent (Roche; 3 ml FuGene/1 mg DNA). The MRTU constructs are regulated by a cis-regulating element (promoter). […] A major difference between the CIS and TRANS system is that in CIS activities of endogenous TFs are measured, whereas the TRANS assay evaluates changes in activities of exogenous, chimeric NR-Gal4 proteins. […] At the end of 24 hour incubation, total RNA was isolated using TriZol reagent (Invitrogen). The isolated RNA is then reverse-transcribed using oligo(dT) primer and Mo-MLV reverse transcriptase (Invitrogen) with DNAse I (Ambion) treatment for 30 min. The one-tenth of the produced cDNA was amplified by PCR using Taq DNA polymerase (Invitrogen) and two reporter sequence-specific primers. The PCR products were fluorescently labeled by primer extension with 6-arboxyfluorescein (6-FAM) 5'-labeled reporter sequence-specific primer (2 min at 95 C, 20 s at 68 C and 10 min at 72 C) and these products were digested with 5U of HpaI (New England Biolabs) for 2h at 37 C. The fragments were purified using Qiaquick PCR columns (Qiagen), analyzed on an ABI 3130xL genetic analyzer (Applied Biosystems) with peak positions identified by using a set of X-rhodamine (ROX)-labeled MapMarker1000 molecular weight standards (BioVentures). The raw capillary electrophoresis data was processed using Attagraph software (Attagene).

**Q.** For Nc1ccc([N+](=O)[O-])cc1O, which outcome is on record?
**A.** inactive

**Q.** With CNC(=S)NC as the compound, how does the outcome read?
**A.** inactive

**Q.** Which outcome does the source give for CC/C=C\CCOC(=O)c1ccccc1 here?
**A.** inactive

**Q.** For Cc1cccc(N(C)C)c1, which outcome is on record?
**A.** inactive

**Q.** With C#C[C@]1(O)CC[C@H]2[C@@H]3CCc4cc(OC)ccc4[C@H]3CC[C@@]21C as the compound, how does the outcome read?
**A.** inactive

**Q.** Which outcome does the source give for O=C(CC(=O)C(F)(F)C(F)(F)F)C(F)(F)F here?
**A.** inactive

**Q.** With CC(CCl)OP(=O)(OC(C)CCl)OC(C)CCl (stereo not given) as the compound, how does the outcome read?
**A.** inactive

**Q.** Which outcome does the source give for FC(F)(I)C(F)(F)C(F)(F)C(F)(F)I here?
**A.** inactive

**Q.** Which outcome does the source give for CCCCNc1ccccc1 here?
**A.** inactive

**Q.** With O=C(O)C(F)(F)C(F)(F)C(F)(F)F as the compound, how does the outcome read?
**A.** inactive

**Q.** For Nc1cc(Cl)c(N)c(Cl)c1, which outcome is on record?
**A.** inactive

**Q.** With C=CC(=O)OCC(F)(F)C(F)(F)C(F)(F)C(F)(F)C(F)(F)C(F)(F)C(F)(F)F as the compound, how does the outcome read?
**A.** inactive

**Q.** With O=C(O)C(F)(OC(F)(F)C(F)(OC(F)(F)C(F)(OC(F)(F)C(F)(F)C(F)(F)F)C(F)(F)F)C(F)(F)F)C(F)(F)F (stereo not given) as the compound, how does the outcome read?
**A.** inactive

**Q.** With C=CC(F)(F)C(F)(F)C(F)(F)C(F)(F)C(F)(F)C(F)(F)C(F)(F)C(F)(F)C=C as the compound, how does the outcome read?
**A.** inactive

**Q.** With CCN(CC)c1ccc2c(C)cc(=O)oc2c1 as the compound, how does the outcome read?
**A.** inactive

**Q.** With FC(F)(F)C(F)(F)C(F)(F)C(F)(F)C(F)(F)CCI as the compound, how does the outcome read?
**A.** inactive

**Q.** For FC(F)(F)C(F)(F)C(F)(F)C(F)(F)C(F)(F)C(F)(F)C(F)(F)Br, which outcome is on record?
**A.** inactive

**Q.** For OCC(F)(F)C(F)(F)C(F)(F)F, which outcome is on record?
**A.** inactive

**Q.** For NC(=O)C(F)(F)C(F)(F)C(F)(F)C(F)(F)F, which outcome is on record?
**A.** inactive

**Q.** Which outcome does the source give for CCN(Cc1cccc(S(=O)(=O)O)c1)c1ccc(C(=C2C=CC(=[N+](CC)Cc3cccc(S(=O)(=O)O)c3)C=C2)c2ccc(O)cc2S(=O)(=O)[O-])cc1 here?
**A.** inactive

**Q.** Which outcome does the source give for O=C(O)C(F)(F)C(F)(F)C(F)(F)C(F)(F)F here?
**A.** inactive

**Q.** With O=C(C=Cc1ccccc1)OCC=Cc1ccccc1 as the compound, how does the outcome read?
**A.** inactive

**Q.** Which outcome does the source give for Cc1cc(C)cc(O)c1 here?
**A.** inactive

**Q.** For CN(C)Cc1ccccc1O, which outcome is on record?
**A.** inactive

**Q.** With CC(=O)Nc1ccc(N=Nc2cc(C)ccc2O)cc1 as the compound, how does the AC50 read?
**A.** 49.4 µM (active)

**Q.** For OCCCC(F)(F)C(F)(F)C(F)(F)C(F)(F)C(F)(F)C(F)(F)C(F)(F)F, which AC50 is on record?
**A.** 150 µM (active)

**Q.** And the outcome?
**A.** inactive

**Q.** With CCCCC(CC)COP(=O)(O)OCC(CC)CCCC (stereo not given) as the compound, how does the outcome read?
**A.** inactive

**Q.** With C=CC/C=C/C/C=C/C/C=C/C as the compound, how does the outcome read?
**A.** inactive

**Q.** Which outcome does the source give for c1ccc(-c2ccccc2-c2ccccc2)cc1 here?
**A.** inactive

**Q.** Which outcome does the source give for O=C(O)C(F)(F)C(F)(F)OC(F)(F)F here?
**A.** inactive

**Q.** With CC(C)OC(=O)c1ccccc1C(=O)OC(C)C as the compound, how does the outcome read?
**A.** inactive

**Q.** For CCCCCCCOC(=O)c1ccccc1C(=O)OCCCCCCC, which outcome is on record?
**A.** inactive

**Q.** With CCCCCCC(C)OC(=O)CCCCC(=O)OC(C)CCCCCC (stereo not given) as the compound, how does the outcome read?
**A.** inactive

**Q.** With FC(F)(F)C(F)(F)C(F)(F)C(F)(F)C(F)(F)C(F)(F)C(F)(F)C(F)(F)CCS as the compound, how does the outcome read?
**A.** inactive

**Q.** Which outcome does the source give for CC(C)(C)C(=O)CC(=O)C(F)(F)C(F)(F)C(F)(F)F here?
**A.** inactive

**Q.** With C=C(C)C(=O)OCC(F)(F)C(F)(F)C(F)(F)C(F)(F)C(F)(F)C(F)(F)C(F)(F)F as the compound, how does the outcome read?
**A.** inactive

**Q.** Which outcome does the source give for O=S(=O)(O)C(F)(F)C(F)(F)C(F)(F)C(F)(F)C(F)(F)C(F)(F)C(F)(F)F here?
**A.** inactive

**Q.** Which outcome does the source give for CCCCCCOC(=O)c1ccccc1O here?
**A.** inactive

**Q.** For FC(F)(F)C(F)(F)C(F)(F)C(F)(F)C(F)(F)C(F)(F)CCS, which outcome is on record?
**A.** inactive
